Hit rate of the full screen: of about 5,500 compounds, about 2,000 (36%) were called active. Another 18% or so got no clear call; they are omitted. Cut-off read from the data, not from the text of the source: active = normalized growth mostly below about 0.91 (no sharp cut-off); inconclusive = no clear call, values can overlap the other calls; inactive = mostly above about 0.92. Some of the results follow.
Assay: chemical genetic growth profiling, strain panel (AID 1159580);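 note: tested at 20 µM; growth read once vehicle control cultures reached saturation at 30 °C; 1 = growth at the plate median or of vehicle wells; lower values mean less growth of the strain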
Settings: growth OD
[1] = S. cerevisiae deletion strains, locus YDL101C, strain DUN1, hits give low values
[2] = S. cerevisiae deletion strains, locus YHR030C, strain SLT2, hits give low values
[3] = S. cerevisiae deletion strains, locus YJL095W, strain BCK1, hits give low values
[4] = S. cerevisiae deletion strains, locus YOR061W, strain CKA2, hits give low values

Measured: normalized growth

CC(=O)C1=C(O)C2C3c4c[nH]c5cccc(c45)CC3C(C)(C)N2C1=O (configuration not stated)
inactive: S. cerevisiae deletion strains, locus YAL013W, strain DEP1, hits give low values 0.994 | S. cerevisiae deletion strains, locus YBR021W, strain FUR4, hits give low values 0.983 | S. cerevisiae deletion strains, locus YBR229C, strain ROT2, hits give low values 0.997 | S. cerevisiae deletion strains, locus YCL029C, strain bik1, hits give low values 1 | S. cerevisiae deletion strains, locus YDL035C, strain GPR1, hits give low values 1.01 | S. cerevisiae deletion strains, locus YDL074C, strain BRE1, hits give low values 1.01 | [1] 1.01 | S. cerevisiae deletion strains, locus YDL134C, strain PPH21, hits give low values 1 | S. cerevisiae deletion strains, locus YDL185W, strain tfp1, hits give low values 0.995 | S. cerevisiae deletion strains, locus YDL192W, strain arf1, hits give low values 1 | S. cerevisiae deletion strains, locus YDR101C, strain arx1, hits give low values 0.995 | S. cerevisiae deletion strains, locus YDR150W, strain NUM1, hits give low values 1.01 | S. cerevisiae deletion strains, locus YDR162C, strain NBP2, hits give low values 0.993 | S. cerevisiae deletion strains, locus YDR318W, strain mcm21, hits give low values 1.01 | S. cerevisiae deletion strains, locus YDR388W, hits give low values 1 | S. cerevisiae deletion strains, locus YDR502C, strain sam2, hits give low values 1.01 | S. cerevisiae deletion strains, locus YEL061C, strain CIN8, hits give low values 0.989 | S. cerevisiae deletion strains, locus YER110C, hits give low values 1.01 | S. cerevisiae deletion strains, locus YER155C, strain BEM2, hits give low values 1 | S. cerevisiae deletion strains, locus YER167W, strain BCK2, hits give low values 1.01 | S. cerevisiae deletion strains, locus YGL078C, strain dbp3, hits give low values 1 | S. cerevisiae deletion strains, locus YGL086W, strain mad1, hits give low values 1.01 | S. cerevisiae deletion strains, locus YGL248W, strain PDE1, hits give low values 0.997 | S. cerevisiae deletion strains, locus YGR078C, strain PAC10, hits give low values 0.975 | S. cerevisiae deletion strains, locus YGR135W, strain pre9, hits give low values 0.993 | S. cerevisiae deletion strains, locus YGR229C, strain SMI1, hits give low values 0.971 | S. cerevisiae deletion strains, locus YGR252W, strain gcn5, hits give low values 1.04 | [2] 1.01 | S. cerevisiae deletion strains, locus YHR079C, strain IRE1 (second series), hits give low values 1.02 | S. cerevisiae deletion strains, locus YHR094C, strain hxt1, hits give low values 1 | S. cerevisiae deletion strains, locus YHR129C, strain ARP1, hits give low values 1 | S. cerevisiae deletion strains, locus YHR200W, strain rpn10, hits give low values 1.01 | S. cerevisiae deletion strains, locus YIL066C, strain RNR3, hits give low values 1.04 | S. cerevisiae deletion strains, locus YIL073C, strain SPO22, hits give low values 1.07 | S. cerevisiae deletion strains, locus YIL125W, strain kgd1, hits give low values 1 | S. cerevisiae deletion strains, locus YIR030C, strain dcg1, hits give low values 1 | [3] 1 | S. cerevisiae deletion strains, locus YJL134W, strain LCB3, hits give low values 1.01 | S. cerevisiae deletion strains, locus YJL168C, strain set2, hits give low values 1.01 | S. cerevisiae deletion strains, locus YJL187C, strain SWE1 (second series), hits give low values 1.01 | S. cerevisiae deletion strains, locus YJR043C, strain POL32, hits give low values 1.01 | S. cerevisiae deletion strains, locus YJR075W, strain HOC1, hits give low values 1 | S. cerevisiae deletion strains, locus YKL009W, strain mrt4, hits give low values 1.03 | S. cerevisiae deletion strains, locus YKL068W, hits give low values 1 | S. cerevisiae deletion strains, locus YKL085W, strain MDH1 (second series), hits give low values 0.994 | S. cerevisiae deletion strains, locus YKL085W, strain MDH1, hits give low values 0.994 | S. cerevisiae deletion strains, locus YKL190W, strain CNB1, hits give low values 0.99 | S. cerevisiae deletion strains, locus YKR001C, strain vps1, hits give low values 1 | S. cerevisiae deletion strains, locus YLR039C, strain RIC1, hits give low values 0.979 | S. cerevisiae deletion strains, locus YLR058C, strain SHM2, hits give low values 1 | S. cerevisiae deletion strains, locus YLR102C, strain apc9, hits give low values 1.01 | S. cerevisiae deletion strains, locus YLR262C, strain YPT6, hits give low values 0.97 | S. cerevisiae deletion strains, locus YLR268W, strain sec22, hits give low values 0.995 | S. cerevisiae deletion strains, locus YLR330W, strain CHS5, hits give low values 0.992 | S. cerevisiae deletion strains, locus YLR342W, strain FKS1 (second series), hits give low values 1.02 | S. cerevisiae deletion strains, locus YLR371W, strain rom2, hits give low values 1.01 | S. cerevisiae deletion strains, locus YLR418C, strain cdc73, hits give low values 0.99 | S. cerevisiae deletion strains, locus YML016C, strain PPZ1, hits give low values 1 | S. cerevisiae deletion strains, locus YML032C, strain rad52, hits give low values 1.01 | S. cerevisiae deletion strains, locus YML124C, strain tub3, hits give low values 1 | S. cerevisiae deletion strains, locus YMR078C, strain ctf18, hits give low values 1 | S. cerevisiae deletion strains, locus YMR223W, strain ubp8, hits give low values 1.03 | S. cerevisiae deletion strains, locus YMR263W, strain SAP30, hits give low values 1.01 | S. cerevisiae deletion strains, locus YMR307W, strain GAS1, hits give low values 1.08 | S. cerevisiae deletion strains, locus YNL067W, strain RPL9B, hits give low values 1 | S. cerevisiae deletion strains, locus YNL128W, strain TEP1, hits give low values 0.998 | S. cerevisiae deletion strains, locus YNL153C, strain GIM3, hits give low values 0.999 | S. cerevisiae deletion strains, locus YNL233W, strain BNI4, hits give low values 1.01 | S. cerevisiae deletion strains, locus YNL250W, strain rad50, hits give low values 1.01 | S. cerevisiae deletion strains, locus YNL271C, strain bni1, hits give low values 1.01 | S. cerevisiae deletion strains, locus YNL298W, strain CLA4, hits give low values 0.998 | S. cerevisiae deletion strains, locus YNL307C, strain MCK1, hits give low values 1.02 | S. cerevisiae deletion strains, locus YNL322C, strain KRE1, hits give low values 1 | S. cerevisiae deletion strains, locus YNR052C, strain pop2, hits give low values 1.01 | S. cerevisiae deletion strains, locus YOL006C, strain TOP1, hits give low values 1.06 | S. cerevisiae deletion strains, locus YOL012C, strain htz1 0.841 | S. cerevisiae deletion strains, locus YOL147C, strain pex11, hits give low values 1.01 | [4] 1 | S. cerevisiae deletion strains, locus YOR069W, strain VPS5, hits give low values 0.993 | S. cerevisiae deletion strains, locus YOR136W, strain idh2, hits give low values 1.01 | S. cerevisiae deletion strains, locus YOR144C, strain elg1, hits give low values 1 | S. cerevisiae deletion strains, locus YOR184W, strain ser1, hits give low values 1.03 | S. cerevisiae deletion strains, locus YOR316C, strain cot1, hits give low values 1 | S. cerevisiae deletion strains, locus YPL055C, strain LGE1, hits give low values 0.976 | S. cerevisiae deletion strains, locus YPL241C, strain CIN2, hits give low values 1.05 | S. cerevisiae deletion strains, locus YPR119W, strain clb2, hits give low values 1 | S. cerevisiae deletion strains, locus YPR141C, strain kar3, hits give low values 1 | S. cerevisiae deletion strains, locus YPR163C, strain tif3, hits give low values 1 | S. cerevisiae deletion strains, locus YPR167C, strain met16, hits give low values 1.01 | S. cerevisiae deletion strains, strain wtn01, hits give low values 0.995 | S. cerevisiae strains, strain wild type, hits give low values 0.971

COCCOc1ccccc1NC(=S)SCCSC(=S)Nc1ccccc1OCCOC
inactive: S. cerevisiae deletion strains, locus YAR019C, strain CDC15, hits give low values 0.988 | S. cerevisiae deletion strains, locus YBL105C, strain PKC1, hits give low values 0.978 | S. cerevisiae deletion strains, locus YBR135W, strain CKS1, hits give low values 0.978 | S. cerevisiae deletion strains, locus YBR136W, strain MEC1, hits give low values 0.977 | S. cerevisiae deletion strains, locus YBR160W, strain CDC28, hits give low values 0.979 | S. cerevisiae deletion strains, locus YDL017W, strain CDC7, hits give low values 0.98 | S. cerevisiae deletion strains, locus YDL028C, strain MPS1, hits give low values 0.98 | [1] 0.973 | S. cerevisiae deletion strains, locus YDL108W, strain KIN28, hits give low values 0.97 | S. cerevisiae deletion strains, locus YDL132W, strain cdc53, hits give low values 0.976 | S. cerevisiae deletion strains, locus YDL214C, strain PRR2, hits give low values 0.911 | S. cerevisiae deletion strains, locus YDR052C, strain DBF4, hits give low values 0.981 | S. cerevisiae deletion strains, locus YDR054C, strain cdc34, hits give low values 0.976 | S. cerevisiae deletion strains, locus YDR226W, strain ADK1, hits give low values 0.969 | S. cerevisiae deletion strains, locus YDR477W, strain SNF1, hits give low values 0.955 | S. cerevisiae deletion strains, locus YER123W, strain YCK3, hits give low values 0.883 | S. cerevisiae deletion strains, locus YER133W, strain GLC7, hits give low values 0.938 | S. cerevisiae deletion strains, locus YFL009W, strain cdc4, hits give low values 0.976 | S. cerevisiae deletion strains, locus YFL029C, strain CAK1, hits give low values 0.981 | S. cerevisiae deletion strains, locus YFR003C, strain YPI1, hits give low values 0.977 | S. cerevisiae deletion strains, locus YFR019W, strain FAB1, hits give low values 0.945 | S. cerevisiae deletion strains, locus YFR028C, strain CDC14, hits give low values 0.988 | S. cerevisiae deletion strains, locus YGR040W, strain KSS1, hits give low values 0.938 | S. cerevisiae deletion strains, locus YGR052W, strain FMP48, hits give low values 1 | S. cerevisiae deletion strains, locus YGR092W, strain DBF2, hits give low values 0.933 | [2] 1.15 | S. cerevisiae deletion strains, locus YHR079C, strain IRE1, hits give low values 1.03 | S. cerevisiae deletion strains, locus YHR082C, strain KSP1, hits give low values 1.01 | S. cerevisiae deletion strains, locus YHR205W, strain SCH9, hits give low values 0.936 | S. cerevisiae deletion strains, locus YIL147C, strain SLN1, hits give low values 0.97 | [3] 1.03 | S. cerevisiae deletion strains, locus YJL128C, strain PBS2, hits give low values 0.941 | S. cerevisiae deletion strains, locus YJL157C, strain FAR1, hits give low values 0.924 | S. cerevisiae deletion strains, locus YJR016C, strain ILV3, hits give low values 0.987 | S. cerevisiae deletion strains, locus YJR066W, strain TOR1 (second series), hits give low values 0.899 | S. cerevisiae deletion strains, locus YJR066W, strain TOR1, hits give low values 1.03 | S. cerevisiae deletion strains, locus YKL048C, strain ELM1, hits give low values 0.944 | S. cerevisiae deletion strains, locus YKL067W, strain YNK1, hits give low values 0.937 | S. cerevisiae deletion strains, locus YKL101W, strain HSL1, hits give low values 0.931 | S. cerevisiae deletion strains, locus YKL193C, strain SDS22, hits give low values 0.985 | S. cerevisiae deletion strains, locus YKL203C, strain TOR2, hits give low values 1.02 | S. cerevisiae deletion strains, locus YLR113W, strain HOG1, hits give low values 0.931 | S. cerevisiae deletion strains, locus YLR133W, strain CKI1, hits give low values 0.947 | S. cerevisiae deletion strains, locus YLR403W, strain SFP1, hits give low values 0.944 | S. cerevisiae deletion strains, locus YML070W, strain DAK1, hits give low values 0.902 | S. cerevisiae deletion strains, locus YMR001C, strain CDC5, hits give low values 0.981 | S. cerevisiae deletion strains, locus YMR205C, strain PFK2 (second series), hits give low values 0.939 | S. cerevisiae deletion strains, locus YMR277W, strain FCP1, hits give low values 0.984 | S. cerevisiae deletion strains, locus YNL006W, strain LST8, hits give low values 0.983 | S. cerevisiae deletion strains, locus YNL020C, strain ARK1, hits give low values 0.931 | S. cerevisiae deletion strains, locus YNL161W, strain CBK1, hits give low values 0.984 | S. cerevisiae deletion strains, locus YNL183C, strain NPR1, hits give low values 1.01 | S. cerevisiae deletion strains, locus YNL207W, strain RIO2, hits give low values 0.993 | S. cerevisiae deletion strains, locus YNL222W, strain SSU72, hits give low values 0.972 | S. cerevisiae deletion strains, locus YNL307C, strain MCK1 (second series), hits give low values 0.946 | S. cerevisiae deletion strains, locus YOL078W, strain AVO1, hits give low values 0.98 | S. cerevisiae deletion strains, locus YOL136C, strain PFK27, hits give low values 0.918 | [4] 0.92 | S. cerevisiae deletion strains, locus YOR119C, strain RIO1, hits give low values 0.991 | S. cerevisiae deletion strains, locus YOR231W, strain MKK1, hits give low values 1 | S. cerevisiae deletion strains, locus YOR329C, strain SCD5, hits give low values 0.981 | S. cerevisiae deletion strains, locus YPL031C, strain PHO85, hits give low values 0.949 | S. cerevisiae deletion strains, locus YPL153C, strain RAD53, hits give low values 0.928 | S. cerevisiae deletion strains, locus YPL204W, strain HRR25, hits give low values 0.945 | S. cerevisiae deletion strains, locus YPL209C, strain IPL1, hits give low values 0.978 | S. cerevisiae deletion strains, locus YPL256C, strain CLN2, hits give low values 0.991 | S. cerevisiae deletion strains, locus YPR025C, strain CCL1, hits give low values 0.982 | S. cerevisiae deletion strains, locus YPR106W, strain ISR1, hits give low values 0.98 | S. cerevisiae deletion strains, locus YPR111W, strain DBF20, hits give low values 0.977 | S. cerevisiae deletion strains, strain NNK1, hits give low values 0.981 | S. cerevisiae deletion strains, strain TSCII, hits give low values 0.99

— PubChem BioAssay AID1159580 (chemical genetic matrix, 2015)
